In PubChem BioAssay (NCATS):
Results filed as inconclusive are left out. Activity calls are given as the source filed them. Calls follow the shape of the dose curve; as a rule, active = well fitted curve in the direction sought with a large enough effect; inconclusive = small, poorly fitted or top-dose-only effect, or another doubt; inactive = no such curve, though single readings can be large; an effect the other way counts as inactive or inconclusive. Where a SMILES comes first, the peptide text is derived from it.

Tests used:
CRL-7250 = normal cell line; test: Cytotoxic Profiling of Annotated Libraries Using Quantitative High-Throughput Screening (AID 1296008); details: Five cell lines viability, CellTiter-Glo ATP luminescence, 48-72 h; max response: active compounds read low; also: nearly all actives have a fitted effect of over 60% in size; as to max response: % is scaled to controls: 0 for no effect and ±100 for the full control effect
Method in brief: (§1)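 Cytotoxicity was measured as CellTiter-Glo ATP luminescence, read after 10 min at room temperature. Compound treatment of the cells lasted 48 or 72 hr at 37 degrees Celsius in a qHTS format.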

HEK293 = test: as above; details: Five cell lines viability, CellTiter-Glo ATP luminescence, 48-72 h; max response: active compounds read low
Method in brief: as §1

HaCat [1] = test: as above; details: Five cell lines viability, CellTiter-Glo ATP luminescence, 48-72 h; max response: active compounds read low
Method in brief: as §1

KB-3-1 = test: as above; details: Five cell lines viability, CellTiter-Glo ATP luminescence, 48-72 h; max response: active compounds read low
Method in brief: as §1

NIH3T3 = test: as above; details: Five cell lines viability, CellTiter-Glo ATP luminescence, 48-72 h; max response: active compounds read low
Method in brief: as §1

HACAT [2] = test: qHTS assay to identify novel small-molecules to repurpose for Merkel cell carcinoma treatment (AID 1296009); details: MCC and control cell lines, CellTiter-Glo viability, 72 h; at 44.8 µM (top of the series) unless noted; also: nearly all actives have a fitted effect of over 60% in size
Method in brief: (§2)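 Cell viability, measured as CellTiter-Glo luminescence, was normalized between DMSO and no-cell wells. The cells had been exposed to 8- or 11-point compound dilutions for 72 hr at 37 degree celsius.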

C33A = test: Primary qHTS to identify gynecologic anti-cancer compounds using libraries of approved drugs and bioactive compounds (AID 1345084); details: Gynecologic cancer cell panel viability, ATPlite luminescence, 48 h; series mostly up to 57.5 µM; also: % is scaled to controls: 0 for no effect and ±100 for the full control effect; nearly all actives have a fitted effect of over 55% in size
Method in brief: (§3)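 ATP-based viability (ATPlite), 1,000 cells/well, 16 h pre-incubation, 48 h compound at 37 C, 5% CO2, 15 min RT before read.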

CASKI = test: as above; details: Gynecologic cancer cell panel viability, ATPlite luminescence, 48 h; series mostly up to 57.5 µM
Method in brief: as §3

Es-2 = test: as above; details: Gynecologic cancer cell panel viability, ATPlite luminescence, 48 h; series mostly up to 57.5 µM
Method in brief: as §3

HeLa = test: as above; details: Gynecologic cancer cell panel viability, ATPlite luminescence, 48 h; series mostly up to 57.5 µM
Method in brief: as §3

Hek293T [3] = test: as above; details: Gynecologic cancer cell panel viability, ATPlite luminescence, 48 h, control line for the selectivity index; series mostly up to 57.5 µM
Method in brief: as §3

JEG-3 = test: as above; details: Gynecologic cancer cell panel viability, ATPlite luminescence, 48 h; series mostly up to 57.5 µM
Method in brief: as §3

HEK293T [4] = test: qHTS assay to identify novel small-molecules to repurpose for Merkel cell carcinoma treatment (AID 1296009); details: MCC and control cell lines, CellTiter-Glo viability, 72 h; at 44.8 µM (top of the series) unless noted; also: nearly all actives have a fitted effect of over 60% in size
Method in brief: as §2

CAOV3 = test: Primary qHTS to identify gynecologic anti-cancer compounds using libraries of approved drugs and bioactive compounds (AID 1345084); details: Gynecologic cancer cell panel viability, ATPlite luminescence, 48 h; series mostly up to 57.5 µM; also: % is scaled to controls: 0 for no effect and ±100 for the full control effect; nearly all actives have a fitted effect of over 55% in size
Method in brief: as §3

CC1CC(=O)[C@]2(O)C(C(=O)OCCc3ccc(O)c(O)c3)=CO[C@@H](O[C@@H]3O[C@H](CO)[C@@H](O)[C@H](O)[C@H]3O)[C@H]12 (stereo partly specified)
inactive: max response (CRL-7250) 4.18% | max response (HEK293) -8.88% | outcome (HaCat [1]) | max response (KB-3-1) 8.6% | max response (NIH3T3) 0.72% | outcome (HACAT [2]) inactive [at 17.4 µM] | Potency (C33A) | outcome (CASKI) | Potency (Es-2) | Potency (HeLa) | Potency (Hek293T [3]) | Potency (JEG-3)

N#CC1C(=O)N=C(c2cc(Cl)ccc2O)C=C1c1cc(OCc2ccccc2)cc(OCc2ccccc2)c1 (stereo unspecified)
inactive: outcome (CRL-7250) | max response (HEK293) 3.52% | outcome (HaCat [1]) | outcome (KB-3-1) | max response (NIH3T3) 1.6% | outcome (HACAT [2]) | Potency (C33A) | outcome (CASKI) | Potency (Es-2) | Potency (HeLa) | Potency (Hek293T [3]) | Potency (JEG-3)

C[C@@H](CC[C@@H]1[C@@]2(C)CCCC(C)(C)C2CC[C@@]1(C)O)CC(=O)O (stereo partly specified)
inactive: outcome (CRL-7250) | max response (HEK293) -2.2% | outcome (HaCat [1]) | outcome (KB-3-1) | max response (NIH3T3) 0.858% | outcome (HACAT [2]) | Potency (C33A) | outcome (CASKI) | Potency (Es-2) | Potency (HeLa) | Potency (Hek293T [3]) | Potency (JEG-3)

C=C(C)[C@@H]1CC[C@]2(C)CC[C@]3(C)C(CCC4[C@@]5(C)CC[C@H](O)C(C)(C)C5CC[C@]43C)C12 (stereo partly specified)
inactive: outcome (CRL-7250) | max response (HEK293) 1.06% | outcome (HaCat [1]) | outcome (KB-3-1) | max response (NIH3T3) 2.33% | outcome (HACAT [2]) inactive [at 17.4 µM] | Potency (C33A) | outcome (CASKI) | Potency (Es-2) | Potency (HeLa) | Potency (Hek293T [3]) | Potency (JEG-3)

CC1(C)C=Cc2c(ccc3c2N=C2C(C)(C)[C@@H]4C[C@]56CCCN5C(=O)[C@@]4(C[C@]23O)NC6=O)O1
inactive: max response (CRL-7250) 3.82% | outcome (HEK293) | max response (HaCat [1]) 3.57% | outcome (KB-3-1) | max response (NIH3T3) -4.67% | outcome (HEK293T [4]) inactive [at 17.4 µM] | Potency (C33A) | Potency (CAOV3) | outcome (CASKI) | Potency (Es-2) | Potency (HeLa) | Potency (Hek293T [3]) | Potency (JEG-3)

CC(=O)OC1CC2(C)C(CCC(C)C23Cc2c(O)cc4c(c2O3)CNC4=O)C(C)(C)C1O (stereo unspecified)
inactive: max response (CRL-7250) -8.86% | outcome (HEK293) | max response (HaCat [1]) -6.41% | outcome (KB-3-1) | max response (NIH3T3) -10.8% | outcome (HEK293T [4]) inactive [at 17.4 µM] | Potency (C33A) | Potency (CAOV3) | outcome (CASKI) | Potency (Es-2) | Potency (HeLa) | Potency (Hek293T [3]) | Potency (JEG-3)

C=C(CCO)C(=O)OCC1OCC(OC(=O)C(=C)CCO[C@@H]2O[C@H](COC(=O)C(=C)CCO[C@@H]3O[C@H](CO)[C@@H](O)[C@H](O)[C@H]3O)[C@@H](O)[C@H](O)[C@H]2O)C(O)C1O (stereo partly specified)
inactive: max response (CRL-7250) 0.815% | outcome (HEK293) | max response (HaCat [1]) -17.9% | max response (KB-3-1) 0.844% | max response (NIH3T3) 3.62% | outcome (HEK293T [4]) inactive [at 17.4 µM] | Potency (C33A) | outcome (CASKI) | Potency (Es-2) | Potency (HeLa) | Potency (Hek293T [3]) | Potency (JEG-3)

O=C1NC(=O)/C(=C/c2cccc(C(F)(F)F)c2)S1
inactive: outcome (CRL-7250) | outcome (HEK293) | max response (HaCat [1]) 3.45% | max response (KB-3-1) -2.21% | max response (NIH3T3) 4.34% | outcome (HEK293T [4]) | Potency (C33A) | Potency (CAOV3) | outcome (CASKI) | Potency (Es-2) | Potency (HeLa) | Potency (Hek293T [3]) | Potency (JEG-3)

CSCC1OC(n2cnc3c(N)ncnc32)C(O)C1O (stereo unspecified)
inactive: outcome (CRL-7250) | outcome (HEK293) | max response (HaCat [1]) 2.69% | outcome (KB-3-1) | max response (NIH3T3) -0.346% | outcome (HEK293T [4]) | Potency (C33A) | Potency (CAOV3) | outcome (CASKI) | Potency (Es-2) | Potency (HeLa) | Potency (Hek293T [3]) | Potency (JEG-3)

O=C(/C=C/c1ccc(O)cc1)OC[C@H]1O[C@H](O[C@@]2(CO)O[C@@H](CO)[C@H](O)[C@H]2O)[C@H](O)[C@@H](O)[C@@H]1O
inactive: outcome (CRL-7250) | outcome (HEK293) | max response (HaCat [1]) 1.8% | outcome (KB-3-1) | max response (NIH3T3) -0.438% | outcome (HEK293T [4]) inactive [at 17.4 µM] | Potency (C33A) | outcome (CASKI) | Potency (Es-2) | Potency (HeLa) | Potency (Hek293T [3]) | Potency (JEG-3)

C[C@]12CC/C(=N\OCC(=O)O)C=C1CC[C@@H]1[C@@H]2[C@@H](O)C[C@@]2(C)[C@H]1CC[C@]2(O)C(=O)CO
inactive: max response (CRL-7250) -6.4% | outcome (HEK293) | max response (HaCat [1]) 2.89% | outcome (KB-3-1) | max response (NIH3T3) -9.49% | outcome (HEK293T [4]) | Potency (C33A) | outcome (CASKI) | Potency (Es-2) | Potency (HeLa) | Potency (Hek293T [3]) | Potency (JEG-3)

O=C1C[C@@]2(C(=O)N1)C(=O)N(Cc1ccc(Br)cc1F)C(=O)c1cccn12
inactive: max response (CRL-7250) -0.124% | outcome (HEK293) | max response (HaCat [1]) -21% | max response (KB-3-1) 1.61% | max response (NIH3T3) 1.31% | outcome (HEK293T [4]) | Potency (C33A) | Potency (CAOV3) | outcome (CASKI) | Potency (Es-2) | Potency (HeLa) | Potency (Hek293T [3]) | Potency (JEG-3)

CC(=O)NC(Cc1ccccc1)C(=O)NC(C(=O)O)C(C)C (stereo not drawn) (Ac-Phe-Val-OH; configuration not given here)
inactive: max response (CRL-7250) -0.555% | outcome (HEK293) | max response (HaCat [1]) -2.09% | max response (KB-3-1) 4.23% | max response (NIH3T3) 4.03% | outcome (HEK293T [4]) | Potency (C33A) | Potency (CAOV3) | Potency (Es-2) | Potency (HeLa) | Potency (Hek293T [3]) | Potency (JEG-3)
